Test results reported in article PMC4336329 (PLoS ONE, 2015).
The campaign covered roughly 310,000 compounds. About 14,000 (4.5%) showed an effect of 50% or more. Effects have a minus sign here. This excerpt belongs to a sample that is enriched for strong results.

These compounds were tested against human ether-à-go-go-related gene (hERG) potassium channel (human, UniProt Q12809) (assay: primary screen, population patch clamp on CHO cells stably expressing hERG; higher = less effect of the substance).
Chain of human ether-à-go-go-related gene (hERG) potassium channel (Q12809 whole entry, looked up): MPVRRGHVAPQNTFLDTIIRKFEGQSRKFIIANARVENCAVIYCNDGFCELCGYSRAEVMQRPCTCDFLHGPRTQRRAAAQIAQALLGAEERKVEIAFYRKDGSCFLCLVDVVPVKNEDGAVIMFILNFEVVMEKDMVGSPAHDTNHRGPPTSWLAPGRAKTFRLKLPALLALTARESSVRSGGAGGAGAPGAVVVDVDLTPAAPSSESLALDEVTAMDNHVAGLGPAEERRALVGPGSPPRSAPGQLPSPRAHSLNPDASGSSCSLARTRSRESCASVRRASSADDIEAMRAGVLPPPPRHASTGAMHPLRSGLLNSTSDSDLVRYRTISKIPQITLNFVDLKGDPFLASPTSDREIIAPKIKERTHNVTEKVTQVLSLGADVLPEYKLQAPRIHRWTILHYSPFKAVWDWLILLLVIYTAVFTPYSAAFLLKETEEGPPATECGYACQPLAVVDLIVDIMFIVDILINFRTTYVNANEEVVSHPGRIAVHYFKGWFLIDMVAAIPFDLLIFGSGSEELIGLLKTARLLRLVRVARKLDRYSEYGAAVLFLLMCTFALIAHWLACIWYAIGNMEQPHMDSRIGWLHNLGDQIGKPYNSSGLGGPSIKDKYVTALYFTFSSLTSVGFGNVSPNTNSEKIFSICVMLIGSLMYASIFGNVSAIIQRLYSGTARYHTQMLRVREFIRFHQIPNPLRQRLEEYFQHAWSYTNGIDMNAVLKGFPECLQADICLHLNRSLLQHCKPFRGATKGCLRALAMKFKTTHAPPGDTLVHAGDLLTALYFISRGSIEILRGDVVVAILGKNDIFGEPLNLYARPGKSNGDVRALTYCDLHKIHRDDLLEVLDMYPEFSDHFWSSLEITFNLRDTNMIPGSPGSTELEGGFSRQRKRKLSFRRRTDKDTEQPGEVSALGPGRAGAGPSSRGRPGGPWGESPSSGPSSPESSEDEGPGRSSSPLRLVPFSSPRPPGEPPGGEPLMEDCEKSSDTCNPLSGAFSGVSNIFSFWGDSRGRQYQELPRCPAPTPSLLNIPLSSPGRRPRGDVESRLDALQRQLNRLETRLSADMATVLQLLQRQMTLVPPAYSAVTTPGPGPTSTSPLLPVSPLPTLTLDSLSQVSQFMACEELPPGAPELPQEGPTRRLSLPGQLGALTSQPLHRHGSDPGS
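Note: peak tail current of the secondary pulse compared with the same well before compound.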

| Compound | hERG current change (%, negative = inhibition) at 10uM [%] |
| --- | --- |
| c1ccc2nc3c(nc2c1)CCCC3 | 17.2 |
| Cc1ccc(N/C=C(\C#N)S(=O)(=O)c2ccccc2)cc1 | 14.3 |
| OC(COCc1ccccc1)CN1CCN(c2ccccc2)CC1 (centres unmarked) | -45.2 |
| Fc1ccc(-n2cc(CNCCc3cccnc3)c(-c3ccccc3Cl)n2)cc1 | -51.9 |
| O=C(NCCCOc1cccc(CN2CCCCC2)c1)c1ccc(Cl)c(Cl)c1.O=C(O)C(=O)O | -60.8 |
| Cc1cccn2c(=O)c3cc(C(N)=S)c(=N)n(CCCN4CCOCC4)c3nc12 | -87.6 |
| COc1ccc(N(C(=O)c2csnn2)C(C(=O)NC2CCCC2)c2ccccc2)cc1 (centres unmarked) | -9.35 |
| CC(C)(C)C(=O)Nc1ccccc1N1CCN(C(=O)c2ccc(Cl)cc2)CC1 | -48.2 |
| Cc1cc(C(=O)COc2ccccc2[N+](=O)[O-])c(C)n1-c1cccc(S(=O)(=O)N2CCOCC2)c1 | -9.82 |
| CCOc1ccccc1C(=O)Nc1cnn(Cc2ccc(F)cc2)c1 | -58.8 |
| O=C(c1cccc([N+](=O)[O-])c1)N1CCOCC1 | 11.7 |
| C/C(=N\Nc1cc(N2CCOCC2)nc(C)n1)c1cccc([N+](=O)[O-])c1 | -60.4 |
| OC(CNCc1ccccc1)COc1ccccc1 (centres unmarked) | -11.9 |
| COc1ccc(N/C=C(\C(C)=O)c2ccc(OC)c(OC)c2)cc1OC | 18.2 |
| C/C(=N\NC(=O)CNC(=O)C1COc2ccccc2O1)c1ccc(Cl)cc1 (centres unmarked) | -17.6 |
| COc1ccc(OCC(O)CN2CCN(c3ccccc3)CC2)cc1.Cl (centres unmarked) | -39.2 |
| COC(=O)c1ccc(N2C(=O)C3CC(C)=C(C)CC3C2=O)cc1 (centres unmarked) | 3.73 |
| CN1C(C(=O)NCc2cccc(C(F)(F)F)c2)CC2Cn3c(nc4ccccc43)C21 (centres unmarked) | -47.4 |
| N#C/C(=C/c1ccc(N2CCOCC2)c([N+](=O)[O-])c1)C(N)=O | -39.8 |
| COc1cc(/C=N/NC(=O)c2cc(C3CC3)[nH]n2)ccc1O | -12.7 |
| Cc1cccc(NC(=S)N(CCN(C)C)Cc2cccs2)c1 | -25.8 |

| Compound | hERG current change (%, negative = inhibition) at 10uM [%] |
| --- | --- |
| COC(=O)c1ccc(OCCOc2ccc(C(=O)OC)cc2)cc1 | -14.3 |
| O=C(c1nc2ccccn2c1CNCCCn1ncc2ccccc21)N1CCCC1 | -37.7 |
| O=C(NCCO)Nc1ccc(Cl)cc1 | 27.7 |
| Clc1cccc(CN2CCN(c3nc4nonc4nc3NC3CC3)CC2)c1 | -65.4 |
| COc1ccc(N2CCN(C(=O)c3oc4ccccc4c3C)CC2)cc1 | -31.9 |
| CCOC(=O)C(C)Sc1nc2ccccc2c(=O)n1CC (centres unmarked) | -22.4 |
| C[C@H]1CN=C2N(CCNC(=O)CCC3CCCCC3)[C@H](Cc3ccc(O)cc3)CN21 | 9.65 |
| O=C(COC(=O)CCC(=O)c1cccs1)Nc1cc(S(=O)(=O)N2CCOCC2)ccc1Cl | -53.5 |
| O=C(N/N=C\c1ccc(Cl)s1)c1ccc(Cn2cccn2)o1 | -57.2 |
| CSc1ncc(CN2CCN(C3CCCCC3)C(CCO)C2)cn1 (centres unmarked) | -16.9 |
| N#Cc1ccc(Nc2nc(-c3ccc(O)cc3O)cs2)cc1C(F)(F)F | 11.9 |
| Cc1ccc(-c2csc(NC(=O)c3ccc4c(=O)n5c(nc4c3)CCCCC5)n2)cc1 | -6.65 |
| CCN(CC)S(=O)(=O)c1ccc(/C=C/C(=O)OCC#N)cc1 | -12.4 |
| C=CCc1ccc(OCCCCN2CC(C)CC(C)C2)c(OC)c1.O=C(O)C(=O)O (centres unmarked) | -67 |
| Cl.O=C(CN1CCCC1)NCc1ccccc1 | 15.6 |
| Cc1nc2ncnn2c(N2CCC(C(=O)NC3CCCC3)CC2)c1Cc1ccccc1 | -57.4 |
| Cc1ccc(C(=O)c2coc3ccc(OCC(=O)O)cc23)cc1 | 2.16 |
| CC1CC(=O)Nc2ccc([N+](=O)[O-])cc2N1C (centres unmarked) | 7.59 |
| COc1cccc(/C=N/NC(=O)CNC(=O)c2ccc3c(c2)OCCO3)c1O | -0.701 |
| CCN1CCc2c(sc(NC(=O)c3ccc4ccccc4c3)c2C(N)=O)C1.Cl | 7.59 |
| O=C(c1ccc2c3c(cccc13)CC2)C1CCCN(Cc2ncc[nH]2)C1 (centres unmarked) | -55.7 |

| Compound | hERG current change (%, negative = inhibition) at 10uM [%] |
| --- | --- |
| Cc1cc(NC(=O)CSc2nnc(C3CC3)n2Cc2ccccc2)no1 | -8.63 |
| CC(C)c1ccccc1OCCNC(=O)c1cccnc1 | -1.33 |
| O=c1c2ccccc2nc(N2CCCC2)n1-c1ccc(Cl)cc1 | -3.18 |
| CC(C)[C@H](NC(=O)OCc1ccccc1)C(=O)OCC(=O)N1CCN(c2ccccc2)CC1 | -58.3 |
| Cc1ccccc1CC(=O)Nc1ccc2c(c1)CCC2 | 18.3 |
| COc1cccc(NS(=O)(=O)c2c(C)n(C)c(=O)n(C)c2=O)c1 | -19.9 |
| Cc1nn(Cc2ccccc2)c(C)c1NC(=O)c1ccc([N+](=O)[O-])cc1[N+](=O)[O-] | -57 |
| Cc1ccc(OCc2ccccc2Br)c([N+](=O)[O-])n1 | 16.7 |
| O=C(NCC1CCCO1)c1cccc(Oc2ccccc2)c1 (centres unmarked) | -37.5 |
| Cc1cc(OCC(=O)NCc2ccccn2)c2c(C)c(C)c(=O)oc2c1 | -11.2 |
| COc1ccc(S(=O)(=O)Nc2ccc3oc(C)c(C(=O)O)c3c2)cc1 | 21.3 |
| COc1ccccc1OCC(O)Cn1nc(C)cc1C (centres unmarked) | 9.76 |
| O=C(NCc1ncc(C(F)(F)F)cc1Cl)Nc1ccccc1 | 3.57 |
| CCn1cc(S(=O)(=O)CC(=O)Nc2ccc3c(c2)OCCO3)c2ccccc21 | -13.1 |
| CCOc1ccc(NC(=O)C(CC)n2nc(C)c3c(C)n(-c4ccccc4)nc3c2=O)cc1 (centres unmarked) | -30.1 |
| Cc1cc2nc3n(c2cc1C)CC1CC(C(=O)NCc2ccccc2)N(C)C31 (centres unmarked) | -31.4 |
| Cc1ccc(-c2csc(NC(=O)CSc3nc4ccccc4c(=O)n3CCCN(C)C)n2)cc1 | -35.2 |
| CCc1ccccc1NC(=O)C1CCN(C(=O)c2cccs2)CC1 | -24.3 |
| O=C(NC1CCC(O)CC1)c1cccc2cccnc12 (centres unmarked) | 7.2 |
| COc1ccc([C@@H]2[C@@H]3C(=O)N(C(C)(C)C)C(=O)[C@@H]3[C@]3(Cc4ccc(Cl)cc4)C(=O)N(c4ccc(Br)cc4)C(=O)N23)cc1 | 2.7 |
| Cc1nc2ncnn2c(Nc2ccc3c(c2)OCCO3)c1C | 0.223 |

| Compound | hERG current change (%, negative = inhibition) at 10uM [%] |
| --- | --- |
| Brc1cccc(CNCc2cccs2)c1 | -10.2 |
| O=C1c2cccc3c([N+](=O)[O-])ccc(c23)C(=O)N1c1ccc(Cl)cn1 | 0.201 |
| Cc1nn(-c2cc(Cl)ccc2Cl)c(C)c1C(=O)O | 13.2 |
| COC(=O)C1=C(C)OC(N)=C(C#N)C1c1cc(OC)c(OCC(N)=O)cc1Cl (centres unmarked) | -10 |
| Cc1nccc2c1[nH]c1ccccc12 | 2.16 |
| O=C(CN1CCN(S(=O)(=O)c2ccc(Br)cc2)CC1)Nc1ccccc1F | -62.5 |
| CCCCn1c(SCC(=O)NCc2ccccc2)nc2ccc(N3CCOCC3)cc2c1=O | -13.9 |
| COc1ccc(C(=O)N2CCN(C(=O)c3ccncc3)CC2)cc1 | 12.4 |
| COc1ccc(/C=N/Nc2ncc(C(F)(F)F)cc2Cl)c(OC)c1OC | -1.15 |
| O=c1c2ccccc2c2ccccc2c(=O)n1CC1CCCO1 (centres unmarked) | -14.4 |
| CCOc1ccccc1NC(=O)COC(=O)c1ccccc1SCC(=O)N1CCCC1 | 1.65 |
| O=C(NNC(=O)c1ccc(-n2cncn2)c([N+](=O)[O-])c1)c1ccc(Cl)cc1 | -9.94 |
| CC(=O)N(C)C1(c2nnnn2CCOC(=O)Nc2cccc3ccccc23)CCCC1 | 0.969 |
| CCNC(=O)N1CCC(n2nccc2NC(=O)CCOc2ccccc2)CC1 | 9.99 |
| COc1ccc(CC(=O)NCC2CCCN(Cc3ccccc3OC)C2)cc1 (centres unmarked) | 10.5 |
| CC(C)Cn1c(=O)c2ccccc2n2c(CCC(=O)NC3CCN(Cc4ccccc4)CC3)nnc12 | -39.4 |
| COc1ccccc1CN1CCN(Cc2nc(Cc3ccccc3)no2)CC1 | -36 |
| FC(F)(F)c1cnc(Sc2ncn[nH]2)c(Cl)c1 | 4.22 |
| CCOC(=O)C1CCN(C(=S)NC2CC3C=CC2C3)CC1 (centres unmarked) | -54.3 |
| CCCCn1c(N)c(N(CCOC)C(=O)CSc2ccccc2C)c(=O)[nH]c1=O | -26.6 |
